Assay [1] can be described thus: Nuclear factor erythroid 2-related factor 2/antioxidant responsive element (Nrf2/ARE) small molecule agonists: qHTS cell viability counter screen in human keratinocytes (AID 1919968; active = well fitted curve in the direction sought with a large enough effect in the repeat runs; an effect the other way counts as inactive or inconclusive; note: nearly all actives have a fitted effect of over 55% in size). The method, boiled down:
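Measured as CellTiter-Fluor fluorescence, this readout tracks cytotoxicity in the same wells as the ARE-luciferase screen. HaCaT reporter cells (1,500/well) received compounds after a 5 h pre-incubation and were exposed for 23 h.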
On the technique in general: qHTS replaces the single test concentration by a dilution series.

A short description of assay [2]: Nuclear factor erythroid 2-related factor 2/antioxidant responsive element (Nrf2/ARE) small molecule agonists: luciferase reporter gene qHTS assay in human keratinocytes (AID 1919969; note: nearly all actives have a fitted effect of over 35% in size; note: potency is the fitted concentration of half-maximal effect). (In general: A reporter such as luciferase makes a cellular process visible.)
Assay [3] has as its target Gonadotropin-releasing hormone receptor (Homo sapiens) (UniProt P30968). The assay can be described thus: Human gonadotropin-releasing hormone receptor (GnRHR) small molecule agonists, calcium flux assay in GnRHR-HEK293 cells (AID 1920063). Note: nearly all actives have a fitted effect of over 35% in size. The method, boiled down:
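Fluorescence kinetics (480 nm excitation, 540 nm emission; 3 min, 1 s steps) report calcium mobilisation in human GnRHR-HEK293 cells in agonist mode. Dye incubation: 1 h, 37 C.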

In assay [4] the target is KiSS-1 receptor (Homo sapiens) (UniProt Q969F8). Kind of assay: Human kisspeptin (KISS1R) small molecule agonists, calcium flux assay in KISS1R-HEK293 cells (AID 1920064; active = well fitted curve in the direction sought with a large enough effect in the repeat runs; an effect the other way counts as inactive or inconclusive). Put shortly:
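Measures KISS1R agonism through calcium-sensitive dye fluorescence in stably transfected HEK293 cells, read for 3 min after pin-tool compound delivery; 15-point titrations in triplicate.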
(A change in cytosolic calcium serves as a functional read-out for many receptors and channels.)

Assay [5] in a line: G protein-coupled receptor (GPCR) small molecule agonists, calcium flux assay: HEK293 wild type cell line counter screen (AID 1920065). Put shortly:
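Readout: fluorescence at 480 nm excitation/540 nm emission, sampled at 1 s intervals for 3 min. Cells had been cultured 18 h, then dye-loaded 1 h at 37 C before compound or ATP addition.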

The nature of assay [6]: p53 small molecule agonists, cell-based qHTS assay with human liver microsomes (AID 1963577). Put shortly:
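p53RE-bla reporter cells were pre-incubated 5 h at 37 C, then treated with compounds plus human liver microsomes (0.5 mg/mL final) and NADPH (0.5 mg/mL final) for 16 h at 37 C. Beta-lactamase activity was read by LiveBLAzer fluorescence after 2 h at room temperature.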

The nature of assay [7]: p53 small molecule agonists, cell-based qHTS assay with rat liver microsomes (AID 1963578). Put shortly:
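p53RE-bla cells were exposed to compounds together with rat liver microsomes (0.5 mg/mL final) and NADPH (0.5 mg/mL final) for 16 h at 37 C, then read by LiveBLAzer beta-lactamase fluorescence after 2 h at room temperature.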

Assay [8] in a line: p53 small molecule agonists, cell-based qHTS assay with human liver microsomes: qHTS cell viability counter screen (AID 1963579). Note: nearly all actives have a fitted effect of over 45% in size. Note: potency is the fitted concentration of half-maximal effect. The method, boiled down: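 p53RE-bla cells (4,000/well) were pre-incubated 5 h at 37 C, then given compounds in DMSO plus human liver microsomes (0.5 mg/mL final) and NADPH (0.5 mg/mL final) for 16 h at 37 C. Viability was read by CellTiter-Glo luminescence.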

Assay [9] is described as follows: p53 small molecule agonists, cell-based qHTS assay with rat liver microsomes: qHTS cell viability counter screen (AID 1963580). Note: nearly all actives have a fitted effect of over 45% in size. The method, boiled down:
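Viability is assessed in parallel with the p53 reporter read: HCT-116 p53RE-bla cells receive compounds plus rat microsomes and NADPH (0.5 mg/mL final apiece), incubate 16 h at 37 C, and then CellTiter-Glo luminescence is recorded.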

Assay [10] in a line: p53 small molecule agonists, cell-based qHTS assay (AID 1963582; active = well fitted activation curve with a large enough effect in the signal ratio in the repeat runs, not every such curve was filed as active; the % refers to the signal ratio). Put shortly:
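Compounds are pin-transferred in DMSO onto p53RE-bla cells and incubated 16 h at 37 C. The B/G FRET beta-lactamase substrate is then applied for 2 h at RT and fluorescence recorded.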

The target of assay [11] is 5-hydroxytryptamine receptor 2A (Homo sapiens) (UniProt P28223). The assay can be described thus: 5-hydroxytryptamine receptor 2A (HTR2A) small molecule agonists, cell-based qHTS assay (AID 1963587). Note: nearly all actives have a fitted effect of over 30% in size. Put shortly: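 CHO cells stably expressing human HTR2A, plated 18 h, loaded with calcium dye 1 h at 37 C. Agonist mode: compounds added and intracellular calcium fluorescence recorded kinetically for 2 min at 1 sec intervals.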

Assay [12] deals with Muscarinic acetylcholine receptor M1 (Homo sapiens) (UniProt P11229). Kind of assay: Cholinergic receptor muscarinic 1 (CHRM1) small molecule antagonists, cell-based qHTS assay (AID 1963588). Note: nearly all actives have a fitted effect of over 40% in size. Put shortly:
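CHRM1-CHO calcium-flux assay, antagonist mode. Cells were seeded 18 h, dye-loaded 1 h at 37 C and given compound for 5 min at RT, then acetylcholine was added at 50nM. FDSS fluorescence was read 3 min; 15 concentrations, three runs.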

Assay [13] has the same target. Kind of assay: Cholinergic receptor muscarinic 1 (CHRM1) small molecule agonists, cell-based qHTS assay (AID 1963589). Note: nearly all actives have a fitted effect of over 35% in size. Put shortly: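 Each compound was tested at 15 concentrations across three independent runs on dye-loaded CHO cells stably expressing human CHRM1, reading intracellular calcium fluorescence kinetically at 1 sec intervals.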
A short description of assay [14]: cAMP Responsive Elements (CRE) small molecule agonists, cell-based qHTS assay (AID 1963590). Put shortly: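 Cell line: CRE-bla HEK 293T; medium DMEM/10% dialyzed FBS/0.1 mM NEAA/1 mM pyruvate/25 mM HEPES; 3 h compound exposure; beta-lactamase FRET readout after 2 h substrate loading at RT.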
Assay [15] has as its target D(2) dopamine receptor (Homo sapiens) (UniProt P14416). Kind of assay: Dopamine D2 receptor (DRD2) small molecule agonists, cell-based qHTS assay (AID 1963594). Note: nearly all actives have a fitted effect of over 35% in size. Put shortly:
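HEK293 cells stably expressing human DRD2, pre-treated with PDE inhibitor Ro20-1724 (0.1 mM final) and compound 10 min at room temperature, then stimulated with NKH477 (200nM […]) for 30 min. cAMP read by HTRF (665/620 nm).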

Assay [16] shares this target. The assay can be described thus: Dopamine D2 receptor (DRD2) small molecule antagonists, cell-based qHTS assay (AID 1963595; active = well fitted inhibition curve with a large enough effect in the signal ratio in the repeat runs, with a control signal flat; the % refers to the signal ratio). The method, boiled down: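 HEK293 cells stably expressing DRD2, preincubated with 0.1 mM Ro20-1724 and compounds 10 min, were stimulated with 200 nM NKH477 plus 12 nM quinpirole for 30 min at room temperature; cAMP measured by HTRF (665/620 nm).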

The target of assay [17] is 5-hydroxytryptamine receptor 2A (Homo sapiens) (UniProt P28223). The assay can be described thus: 5-hydroxytryptamine receptor 2A (HTR2A) small molecule antagonists, cell-based qHTS assay (AID 1963586). Note: nearly all actives have a fitted effect of over 45% in size. The method, boiled down:
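Antagonist-mode intracellular calcium assay: DOI (4 nM) added after 5 min compound pre-incubation at room temperature to dye-loaded HTR2A-CHO cells. Fluorescence followed for 3 min, sampled every second.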

A short description of assay [18]: cAMP Responsive Elements (CRE) small molecule antagonists, cell-based qHTS assay (AID 1963591; active = well fitted inhibition curve with a large enough effect in the signal ratio in the repeat runs, not every such curve was filed as active; the % refers to the signal ratio). Put shortly:
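Inhibition of NKH477-driven (0.25 uM final) CRE-beta-lactamase signal in HEK293T cells, 3 h compound exposure at 37 °C, detected by FRET substrate fluorescence.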

Assay [19] has as its target Beta-2 adrenergic receptor (Homo sapiens) (UniProt P07550). Kind of assay: Adrenergic beta2 receptor (ADRB2) small molecule antagonists, cell-based qHTS assay (AID 1963592). Note: series mostly up to about 92 µM; nearly all actives have a fitted effect of over 50% in size. The method, boiled down: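 Cells (CHO, stable ADRB2 overexpression) incubated 18-20hr at 37C; compounds added from DMSO; agonist mix (1nM isoproterenol, 100uM IBMX, 25uM Ro-20-1724) added; 0.5hr RT; d2-cAMP and anti-cAMP-cryptate added; 1hr RT; 665/615 nm read.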

Assay [20] has the same target. Kind of assay: Adrenergic beta2 receptor (ADRB2) small molecule agonists, cell-based qHTS assay (AID 1963593).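 Note: CHO cells stably overexpressing human ADRB2.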 Put shortly:
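CHO cells stably over-expressing ADRB2 were plated overnight at 37C, then dosed with compounds plus a stimulation mix containing 100uM IBMX and 25uM Ro-20-1724 for 0.5hr at room temperature. cAMP was measured by HTRF competition, 1hr.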

A number with no mark means an inactive call. Records with an inconclusive call do not appear. Activity calls are given as the source filed them. Unless noted, calls come from the whole dose curve.

D(2) dopamine receptor (Homo sapiens), sequence (P14416 whole entry, looked up): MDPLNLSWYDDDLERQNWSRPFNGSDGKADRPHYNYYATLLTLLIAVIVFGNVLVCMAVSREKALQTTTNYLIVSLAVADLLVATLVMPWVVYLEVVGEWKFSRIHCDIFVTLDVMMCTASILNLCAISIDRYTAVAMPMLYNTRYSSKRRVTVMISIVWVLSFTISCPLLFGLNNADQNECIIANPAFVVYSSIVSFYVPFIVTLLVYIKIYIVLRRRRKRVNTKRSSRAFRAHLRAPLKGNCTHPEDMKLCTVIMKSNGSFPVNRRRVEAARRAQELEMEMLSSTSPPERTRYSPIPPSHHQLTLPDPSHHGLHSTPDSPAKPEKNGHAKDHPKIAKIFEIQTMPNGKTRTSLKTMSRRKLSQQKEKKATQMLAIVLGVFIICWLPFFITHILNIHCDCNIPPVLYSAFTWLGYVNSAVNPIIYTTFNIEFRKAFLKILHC
5-hydroxytryptamine receptor 2A (Homo sapiens), sequence (P28223 whole entry, looked up): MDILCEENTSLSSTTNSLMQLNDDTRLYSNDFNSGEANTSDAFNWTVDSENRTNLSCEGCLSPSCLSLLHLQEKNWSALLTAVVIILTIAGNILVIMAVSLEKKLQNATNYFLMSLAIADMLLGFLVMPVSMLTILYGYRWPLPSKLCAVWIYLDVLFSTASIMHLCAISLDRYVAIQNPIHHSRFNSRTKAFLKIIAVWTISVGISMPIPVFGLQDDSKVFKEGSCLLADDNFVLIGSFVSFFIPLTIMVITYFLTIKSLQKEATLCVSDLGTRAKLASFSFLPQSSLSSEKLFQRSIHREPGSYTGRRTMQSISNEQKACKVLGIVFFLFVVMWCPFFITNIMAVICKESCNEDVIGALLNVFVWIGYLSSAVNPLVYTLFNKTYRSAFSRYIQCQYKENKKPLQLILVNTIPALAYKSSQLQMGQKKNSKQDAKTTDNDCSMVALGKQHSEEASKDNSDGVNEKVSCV
Muscarinic acetylcholine receptor M1 (Homo sapiens), sequence (P11229 whole entry, looked up): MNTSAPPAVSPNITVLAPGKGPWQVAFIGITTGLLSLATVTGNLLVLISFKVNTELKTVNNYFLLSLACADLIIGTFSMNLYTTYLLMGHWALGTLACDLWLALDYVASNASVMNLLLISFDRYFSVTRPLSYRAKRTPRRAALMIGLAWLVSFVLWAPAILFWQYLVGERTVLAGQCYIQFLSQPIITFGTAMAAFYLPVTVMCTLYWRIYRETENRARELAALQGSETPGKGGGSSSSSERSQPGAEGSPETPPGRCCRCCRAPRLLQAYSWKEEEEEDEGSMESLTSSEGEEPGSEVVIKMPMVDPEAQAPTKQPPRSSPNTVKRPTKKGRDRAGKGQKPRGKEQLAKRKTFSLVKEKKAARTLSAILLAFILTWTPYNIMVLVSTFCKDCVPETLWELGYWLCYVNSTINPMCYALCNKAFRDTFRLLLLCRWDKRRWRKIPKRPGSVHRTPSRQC
Beta-2 adrenergic receptor (Homo sapiens), sequence (P07550 whole entry, looked up): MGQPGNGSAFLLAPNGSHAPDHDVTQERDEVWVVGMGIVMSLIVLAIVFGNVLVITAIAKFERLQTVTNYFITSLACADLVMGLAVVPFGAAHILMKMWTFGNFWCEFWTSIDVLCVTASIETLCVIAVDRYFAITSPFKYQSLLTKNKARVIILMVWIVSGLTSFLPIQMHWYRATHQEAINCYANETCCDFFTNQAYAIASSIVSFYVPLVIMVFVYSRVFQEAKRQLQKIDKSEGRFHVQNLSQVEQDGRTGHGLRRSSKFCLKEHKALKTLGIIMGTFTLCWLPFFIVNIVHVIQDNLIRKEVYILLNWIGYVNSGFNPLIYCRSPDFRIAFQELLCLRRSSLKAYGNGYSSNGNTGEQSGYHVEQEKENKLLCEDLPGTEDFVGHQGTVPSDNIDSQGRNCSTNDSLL
Gonadotropin-releasing hormone receptor (Homo sapiens), sequence (P30968 whole entry, looked up): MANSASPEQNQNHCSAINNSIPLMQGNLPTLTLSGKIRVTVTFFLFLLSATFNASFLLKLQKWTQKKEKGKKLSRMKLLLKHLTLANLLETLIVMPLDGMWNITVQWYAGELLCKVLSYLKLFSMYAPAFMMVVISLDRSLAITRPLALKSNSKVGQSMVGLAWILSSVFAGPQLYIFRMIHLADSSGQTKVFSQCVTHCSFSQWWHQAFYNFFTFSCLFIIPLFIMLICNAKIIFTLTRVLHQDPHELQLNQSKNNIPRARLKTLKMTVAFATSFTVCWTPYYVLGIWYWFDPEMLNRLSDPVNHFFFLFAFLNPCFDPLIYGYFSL
KiSS-1 receptor (Homo sapiens), sequence (Q969F8 whole entry, looked up): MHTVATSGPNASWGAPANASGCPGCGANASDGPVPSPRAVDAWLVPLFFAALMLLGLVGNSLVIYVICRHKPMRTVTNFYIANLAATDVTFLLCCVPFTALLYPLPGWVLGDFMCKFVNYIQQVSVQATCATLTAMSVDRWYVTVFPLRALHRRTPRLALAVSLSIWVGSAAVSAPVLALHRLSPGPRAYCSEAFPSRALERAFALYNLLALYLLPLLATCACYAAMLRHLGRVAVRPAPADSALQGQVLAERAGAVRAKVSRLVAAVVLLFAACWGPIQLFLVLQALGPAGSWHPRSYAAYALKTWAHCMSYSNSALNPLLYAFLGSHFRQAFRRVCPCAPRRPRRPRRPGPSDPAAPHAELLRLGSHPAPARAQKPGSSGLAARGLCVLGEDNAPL

With `O=C1Nc2cc(Cl)ccc2Oc2ccccc21`, the Potency result in assay [1], in assay [2], in assay [3], in assay [6], in assay [7] and in [8] was “inactive” each time. Also, the Potency result in assay [9], in assay [10], in assay [11], in assay [12], in [13] and in assay [14] was “inactive” throughout. In addition, the Potency result in assay [15] and in [16] was “inactive” in each case. Moreover, the result in assay [4] and in [5] was inactive.
Regarding `CC(=O)Nc1ccccc1C`, the Potency entry in [1], in assay [2], in assay [3], in assay [6], in assay [7] and in [8] was “inactive” each time. The Potency result in [9], in assay [10], in assay [17], in [11], in [12] and in [14] was “inactive” each time. Further, the Potency entry in assay [18], in assay [19], in assay [20], in assay [15] and in [16] was “inactive” throughout. In addition, the outcome in [4] and in assay [5] was inactive.
As to `Cc1c(C)c2c(c(C)c1OC(=O)CCC(=O)O)CC[C@@](C)(CCC[C@H](C)CCC[C@H](C)CCCC(C)C)O2`, the Potency entry in assay [1], in [2], in assay [3], in [6], in assay [7] and in assay [8] was “inactive” in each case. In addition, the Potency result in [9], in assay [10], in assay [11], in [12], in assay [13] and in assay [14] was “inactive” in each case. For the same compound, the Potency result in assay [18], in [19], in [15] and in assay [16] was “inactive” in each case. For the same compound, the result in assay [4] and in [5] was inactive.
In the case of `Nc1ccccc1O`, the Potency entry in [1], in assay [3], in assay [6], in assay [7], in assay [9] and in assay [10] was “inactive” in each case. Moreover, the Potency result in [17], in [11], in assay [12], in assay [15] and in assay [16] was “inactive” throughout. In addition, the Potency in [2] was 47.9 µM (active); in assay [8] it was 28.5 µM (active). Further, the result in assay [4] and in [5] was inactive.
For the compound `COC(=O)CCCCC(CCSS/C(CCO)=C(\C)N(C=O)Cc1cnc(C)nc1N)SC(C)=O` (stereo not given), the Potency entry in assay [1], in assay [2], in assay [3], in assay [6], in assay [7] and in assay [8] was “inactive” in each case. Further, the Potency result in [9], in [10], in assay [11], in [12], in assay [13] and in assay [14] was “inactive” throughout. Further, the Potency result in assay [18], in [19], in assay [20], in assay [15] and in assay [16] was “inactive” in each case. Besides, the outcome in assay [4] and in assay [5] was inactive.
In the case of `O=C(Nc1cccc2c(=O)cc(-c3nn[nH]n3)oc12)c1ccc(OCCCCc2ccccc2)cc1`, the Potency result in assay [1], in [2], in assay [3], in assay [6], in assay [7] and in assay [8] was “inactive” throughout. Moreover, the Potency result in [9], in assay [10], in assay [11], in [12], in assay [13] and in [19] was “inactive” each time. For the same compound, the Potency result in [15] and in [16] was “inactive” throughout. In addition, the result in assay [4] and in [5] was inactive.
For `CSc1cnc(C)cn1`, the Potency result in assay [1], in assay [2], in assay [3], in [6], in [7] and in assay [8] was “inactive” each time. In addition, the Potency result in [9], in [10], in assay [17], in [11], in assay [13] and in assay [14] was “inactive” throughout. In addition, the Potency entry in [18], in [19] and in assay [15] was “inactive” in each case. Besides, the outcome in assay [4] and in assay [5] was inactive.

For the origin of these results see PubChem BioAssay (Tox21).
